According to PubChem BioAssay:
Calls of active or inactive are those of the source. Unless noted, no rule for the calls is given here.

Assays:
[1] = test system: Wnt5a (protein binding on small-molecule microarray); test: small molecules binding Wnt5a protein – biophysical, small-molecule microarray, 635/667 nm fluorescence, primary screen (AID 1142); conditions: 635 nm fluorescence, higher = more signal;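 also: fluorescence read at 667 nm with signal to noise per printed feature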
[2] = ATP-based viability of Huh7 replicon cells – cell-based, CellTiter-Glo luminescence, basal, 48 h, cytotoxicity control for HCV replication inhibitor project, primary screen (AID 1143); conditions: higher = more signal, called active from +8 up or from −8 down;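 also: Huh7 hepatoma cells carrying a hepatitis C replication reporter with no stimulus; test concentration not given here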
[3] = Pseudomonas biofilm growth suppression – PAO1 strain, BacTiter-Glo luminescence, LB-PBS, primary screen (AID 1144); conditions: P. aeruginosa PAO1 biofilm, 12 h, higher = more signal
[4] = basal CRE-LacZ reporter activity in PC12 – cell-based, unstimulated, primary screen (AID 1145); conditions: no forskolin, luminescence, 4.5 h, higher = more signal, called active from +8 up or from −8 down
[5] = forskolin-driven CRE-LacZ activity in PC12 – cell-based, CRE-LacZ reporter, forskolin-stimulated, primary screen (AID 1146); conditions: luminescence, 4.5 h, higher = more signal, called active from +8 up or from −8 down;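 also: PC12 cells with 6xCRE LacZ reporter stimulated by forskolin 10 µM; beta-galactosidase reporter signal reflecting CREB driven transcription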
[6] = molecular target: Streptavidin (Streptomyces avidinii) (UniProt P22629); test: compounds binding control protein streptavidin – biophysical, small-molecule microarray, 635/667 nm fluorescence, artefact control for SMM compound annotation, primary screen (AID 1147); conditions: higher = more signal;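 also: signal reflects streptavidin binding to arrayed compounds as a control protein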
[7] = probe aInhba binding on compound microarray – biochemical, small-molecule microarray, 635/667 nm fluorescence, primary screen (AID 1148); conditions: higher = more signal;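 also: score merges 667nm spot fluorescence with signal-to-noise for antibody binding to printed compounds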
Torsin-1A (Homo sapiens) [8] = molecular target: Torsin-1A (Homo sapiens) (UniProt O14656); test: TOR1A wild-type binding on microarray – cell lysate, small-molecule microarray, lysate, 635/667 nm, primary screen (AID 1149); conditions: COS7 hTOR1A-WT lysate, 635 nm fluorescence, higher = more signal
Torsin-1A (Homo sapiens) [9] = molecular target: Torsin-1A (Homo sapiens) (UniProt O14656); test: torsin A mutant lysate binding on microarrays – cell lysate, small-molecule microarray, COS7 lysate, 635/667 nm fluorescence, primary screen (AID 1150); conditions: COS7 hTOR1A mutant lysate, 635 nm fluorescence, higher = more signal;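 also: score pools 667 nm emission and signal to noise measuring lysate protein binding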
[10] = test system: Sonic hedgehog protein (Shh); test: Sonic hedgehog microarray binding compounds – biochemical, small-molecule microarray, 635/667 nm fluorescence, primary screen (AID 1151); conditions: 635 nm fluorescence, higher = more signal;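 also: Shh protein binding to compounds spotted on small-molecule microarray slides; score combines spot fluorescence intensity with signal-to-noise across triplicate slides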
[11] = optical density shifts of acrAB sulA E. coli – strain DRC41, OD650, 48 h, E. coli filamentation inducer project, primary screen (AID 1152); conditions: higher = more signal, called active from +8 up or from −8 down;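 also: E. coli MC1000 strain DRC41 lacking acrAB efflux pump and sulA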
[12] = probe aLefty1 binding on compound microarray – biochemical, small-molecule microarray, 635/667 nm fluorescence, primary screen (AID 1153); conditions: higher = more signal;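 also: score merges spot fluorescence with signal-to-noise ratio from the scanned slide images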
[13] = plasmodial surface anion channel blockers, osmotic lysis – cell-based, P. falciparum Indochina, OD700, 1 h, primary screen (AID 1154); conditions: P. falciparum Indochina infected RBC osmotic lysis, higher = more signal, called active from +8 up or from −8 down
[14] = plasmodial surface anion channel blockers, osmotic lysis – cell-based, P. falciparum Indochina, OD700, 2 h, primary screen (AID 1155);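 also: lysis reports solute entry through the parasite surface anion channel PSAC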; conditions: P. falciparum Indochina infected erythrocytes, higher = more signal, called active from +8 up or from −8 down
[15] = changes in parasitized red cell lysis, either direction – P. falciparum Indochina, OD700, 3 h, PSAC antagonist project, primary screen (AID 1156); conditions: P. falciparum-infected erythrocytes, osmotic lysis, higher = more signal, called active from +8 up or from −8 down
[16] = plasmodial surface anion channel blockers, osmotic lysis – cell-based, P. falciparum Indochina, OD700, 18 h, primary screen (AID 1157); conditions: P. falciparum Indochina infected erythrocytes, osmotic lysis OD700, 18 h; higher = more signal, called active from +8 up or from −8 down
[17] = S6 kinase pathway phospho-S6 level changes – cell-based, A549, cytoblot, luminescence, serum-stimulated, primary screen (AID 1158); conditions: 5 h, higher = more signal;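 also: serum-stimulated A549 lung adenocarcinoma cells; signal is phosphorylated S6 detected by cytoblot immunostaining with HRP secondary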
[18] = molecular target: NADPH oxidase 2 (Homo sapiens) (UniProt P04839); test: compounds shifting NOX2 Amplex Red fluorescence – cell-based, HEK293-NOX2, PMA-stimulated, NOX inhibitor project, primary screen (AID 1159); conditions: 45 min, higher = more signal, called active from +8 up or from −8 down; also: test concentration not given here
[19] = molecular target: NADPH oxidase 4 (Homo sapiens) (UniProt Q9NPH5); test: compounds shifting NOX4 Amplex Red fluorescence – cell-based, HEK293-NOX4, tetracycline-induced, NOX inhibitor project, primary screen (AID 1160); conditions: HEK293-NOX4, Amplex Red H2O2 fluorescence, 45 min; higher = more signal, called active from +8 up or from −8 down
[20] = molecular target: NADPH oxidase 5 (Homo sapiens) (UniProt Q96PH1); test: compounds shifting NOX5 Amplex Red fluorescence – cell-based, HEK293-NOX5, NOX inhibitor project, primary screen (AID 1161); conditions: HEK293-NOX5, ionomycin, 45 min, higher = more signal
NADPH oxidase 5 (Homo sapiens), sequence (Q96PH1 whole entry, looked up): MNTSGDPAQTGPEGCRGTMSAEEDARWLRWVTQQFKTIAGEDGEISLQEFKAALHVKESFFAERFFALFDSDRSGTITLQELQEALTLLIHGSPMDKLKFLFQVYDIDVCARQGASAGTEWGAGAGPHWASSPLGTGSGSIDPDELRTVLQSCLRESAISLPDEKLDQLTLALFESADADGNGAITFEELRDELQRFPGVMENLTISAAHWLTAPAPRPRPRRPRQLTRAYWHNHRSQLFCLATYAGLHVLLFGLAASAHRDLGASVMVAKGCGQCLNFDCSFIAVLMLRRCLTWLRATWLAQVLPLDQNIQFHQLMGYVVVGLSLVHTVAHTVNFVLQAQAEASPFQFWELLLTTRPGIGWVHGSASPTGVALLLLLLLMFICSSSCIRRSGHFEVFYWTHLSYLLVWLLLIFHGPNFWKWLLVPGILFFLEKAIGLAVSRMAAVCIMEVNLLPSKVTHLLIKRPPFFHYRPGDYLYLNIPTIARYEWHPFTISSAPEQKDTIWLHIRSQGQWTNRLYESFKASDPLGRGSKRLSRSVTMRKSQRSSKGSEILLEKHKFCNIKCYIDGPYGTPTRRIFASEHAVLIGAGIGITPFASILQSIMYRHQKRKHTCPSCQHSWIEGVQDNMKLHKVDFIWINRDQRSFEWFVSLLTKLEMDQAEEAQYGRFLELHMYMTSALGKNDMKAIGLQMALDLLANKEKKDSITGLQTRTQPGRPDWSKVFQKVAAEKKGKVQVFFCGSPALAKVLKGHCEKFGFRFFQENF

Torsin-1A (Homo sapiens), sequence (O14656 whole entry, looked up): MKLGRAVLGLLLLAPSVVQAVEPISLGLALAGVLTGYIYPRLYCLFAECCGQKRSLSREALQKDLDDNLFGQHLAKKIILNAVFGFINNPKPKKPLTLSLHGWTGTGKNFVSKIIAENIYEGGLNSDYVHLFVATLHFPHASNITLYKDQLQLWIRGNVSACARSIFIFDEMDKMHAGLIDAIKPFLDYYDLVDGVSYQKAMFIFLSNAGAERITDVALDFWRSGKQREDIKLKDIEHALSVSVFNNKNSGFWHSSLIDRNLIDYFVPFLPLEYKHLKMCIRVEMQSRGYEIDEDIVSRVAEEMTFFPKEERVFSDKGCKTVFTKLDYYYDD
NADPH oxidase 4 (Homo sapiens), sequence (Q9NPH5 whole entry, looked up): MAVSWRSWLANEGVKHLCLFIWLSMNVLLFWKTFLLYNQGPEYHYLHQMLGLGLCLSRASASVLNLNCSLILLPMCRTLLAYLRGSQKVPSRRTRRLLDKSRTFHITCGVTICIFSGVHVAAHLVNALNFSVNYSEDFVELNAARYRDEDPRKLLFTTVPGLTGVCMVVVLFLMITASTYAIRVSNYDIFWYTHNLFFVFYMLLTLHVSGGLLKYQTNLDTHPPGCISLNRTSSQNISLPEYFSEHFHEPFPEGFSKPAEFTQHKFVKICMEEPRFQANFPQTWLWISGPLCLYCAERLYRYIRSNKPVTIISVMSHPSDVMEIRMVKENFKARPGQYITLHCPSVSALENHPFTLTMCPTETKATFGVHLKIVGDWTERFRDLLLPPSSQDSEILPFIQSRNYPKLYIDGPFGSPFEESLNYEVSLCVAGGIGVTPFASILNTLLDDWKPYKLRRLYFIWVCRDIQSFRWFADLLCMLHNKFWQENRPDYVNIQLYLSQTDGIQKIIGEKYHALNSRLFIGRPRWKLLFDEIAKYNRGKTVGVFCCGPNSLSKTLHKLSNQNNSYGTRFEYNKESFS
Streptavidin (Streptomyces avidinii), sequence (P22629 whole entry, looked up): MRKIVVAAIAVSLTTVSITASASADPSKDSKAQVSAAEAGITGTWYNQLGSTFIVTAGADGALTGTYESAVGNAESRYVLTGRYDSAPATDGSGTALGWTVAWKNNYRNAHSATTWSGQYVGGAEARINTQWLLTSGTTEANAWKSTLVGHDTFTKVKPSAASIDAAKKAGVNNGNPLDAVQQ
NADPH oxidase 2 (Homo sapiens), sequence (P04839 whole entry, looked up): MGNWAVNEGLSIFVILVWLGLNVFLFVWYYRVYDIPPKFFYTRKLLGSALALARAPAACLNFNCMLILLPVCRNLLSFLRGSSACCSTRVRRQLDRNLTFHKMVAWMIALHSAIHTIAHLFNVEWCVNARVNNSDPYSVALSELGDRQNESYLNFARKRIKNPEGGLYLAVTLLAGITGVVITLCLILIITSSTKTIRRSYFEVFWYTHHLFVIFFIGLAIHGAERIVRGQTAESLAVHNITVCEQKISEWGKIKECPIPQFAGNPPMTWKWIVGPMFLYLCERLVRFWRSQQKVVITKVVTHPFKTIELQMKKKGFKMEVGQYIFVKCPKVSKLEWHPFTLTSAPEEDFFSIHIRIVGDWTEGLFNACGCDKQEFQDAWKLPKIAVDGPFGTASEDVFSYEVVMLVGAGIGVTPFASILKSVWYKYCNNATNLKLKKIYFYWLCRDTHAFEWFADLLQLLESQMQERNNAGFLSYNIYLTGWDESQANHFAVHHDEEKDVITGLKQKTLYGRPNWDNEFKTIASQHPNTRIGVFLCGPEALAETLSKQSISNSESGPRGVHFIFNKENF

Row | SMILES | composite z-score [1] | z-score [2] | z-score [3] | z-score [4] | z-score [5] | composite z-score [6] | composite z-score [7] | composite z-score (Torsin-1A (Homo sapiens) [8]) | composite z-score (Torsin-1A (Homo sapiens) [9]) | composite z-score [10] | z-score [11] | composite z-score [12] | z-score [13] | z-score [14] | z-score [15] | z-score [16] | z-score [17] | z-score [18] | z-score [19] | z-score [20]
1 | COc1cc2c(cc1OC)CN(C(=O)[C@H]1[C@@H]3C(=O)O[C@@H](c4ccccc4)[C@@H](c4ccccc4)N3[C@@H](c3ccc(OCCO)cc3)[C@]13C(=O)Nc1ccc(C#CCCO)cc13)CC2 | 0.455 | 0.0229 (inactive) | -0.0983 (inactive) | -0.61 (inactive) | -0.48 (inactive) | 1.31 | 0.659 | 0.272 | 0.764 | 1.62 | 0.0836 (inactive) | 0.433 | 2.66 (inactive) | 1.8 (inactive) | 0.796 (inactive) | 0.802 (inactive) | 0.142 | 1.46 (inactive) | 0.798 (inactive) | 1.66
2 | COc1ccc(NN2C(C(O)c3ccccn3)C=CC3C(=O)N(C4CCCCC4)C(=O)C32)cc1 (stereo not given) | 0.483 | -0.924 (inactive) | -1.43 (inactive) | -0.471 (inactive) | -0.119 (inactive) | 1.37 | 0.0183 | 0.0607 | 0.542 | -0.0244 | 0.29 (inactive) | 0.267 | 3.45 (inactive) | 0.539 (inactive) | 0.34 (inactive) | 0.536 (inactive) | -0.552 | -0.973 (inactive) | -3.8 (inactive) | -2.33
3 | C=CCOC(=O)[C@@H]1[C@H]2C(=O)O[C@H](c3ccccc3)[C@H](c3ccccc3)N2[C@H](c2ccc(OCCOC(=O)[C@H]3C[C@H]4C(=O)N[C@@H](CCCC[N+](C)(C)C)C(=O)N4[C@H]3c3ccc(O)cc3)cc2)[C@@]12C(=O)Nc1ccc(I)cc12 | 0.568 | -0.449 (inactive) | -0.0678 (inactive) | 0.277 (inactive) | -0.391 (inactive) | 0.0658 | 0.0982 | 0.636 | 0.644 | 2.15 | -0.451 (inactive) | 0.113 | 2.42 (inactive) | 1.57 (inactive) | 0.511 (inactive) | 0.792 (inactive) | -0.281 | 1.4 (inactive) | 1.06 (inactive) | 1.24
4 | O=C1c2ccccc2[C@@]2(Cc3ccccc3N(C3CC3)C2=O)[C@H](c2ccc(CO)cc2)N1C1CCCCC1 | -0.157 | 0.0786 (inactive) | 0.122 (inactive) | 0.145 (inactive) | 0.428 (inactive) | -0.885 | -0.0791 | -0.822 | -0.928 | -0.309 | -0.301 (inactive) | -0.0066 | 0.667 (inactive) | -0.0557 (inactive) | 0.181 (inactive) | 0.181 (inactive) | -0.0814 | 0.112 (inactive) | -1.7 (inactive) | -1.45
5 | COC(=O)[C@@]1(Cc2ccccc2)[C@H]2c3cc(C(=O)N4CCCC4)n(C[C@H](O)CO)c3C[C@H]2CN1C(=O)c1ccccc1 | -0.303 | 0.0728 (inactive) | -0.367 (inactive) | 0.39 (inactive) | 0.881 (inactive) | 1.29 | 0.163 | 0.677 | 1.4 | 0.139 | -1.22 (inactive) | -0.165 | 0.975 (inactive) | 0.192 (inactive) | 0.218 (inactive) | 0.592 (inactive) | -0.26 | 0.223 (inactive) | -0.303 (inactive) | -1.45
6 | CCOC(=O)C[C@H]1[C@H](OC(=O)c2ccc(-c3ccccc3)cc2)[C@@H](NC(=O)c2ccc3ccccc3c2)c2cc(OCCCO)ccc2N1C(=O)c1ccc2ccccc2n1 | 0.0577 | 0.866 (inactive) | -0.0546 (inactive) | -0.593 (inactive) | -0.611 (inactive) | 1.02 | 0.106 | 0.138 | 0.527 | 0.539 | -0.572 (inactive) | 0.302 | 4.55 (inactive) | 0.568 (inactive) | -0.559 (inactive) | 0.159 (inactive) | 0.762 | -1.35 (inactive) | 0.928 (inactive) | 0.0885
7 | CN(C)CCCNC(=O)[C@@]1(C)c2ccccc2C(=O)N(Cc2cc(C(F)(F)F)cc(C(F)(F)F)c2)[C@H]1c1ccc(CO)cc1 | -0.284 | -4.27 (inactive) | -0.391 (inactive) | 0.234 (inactive) | -0.227 (inactive) | -0.95 | 0.0275 | -0.639 | -0.774 | -0.584 | -1.2 (inactive) | -0.147 | 2.37 (inactive) | -0.0111 (inactive) | 2.17 (inactive) | 0.327 (inactive) | 0.16 | 0.0342 (inactive) | -1.35 (inactive) | -2.64
8 | CON(C)C(=O)C=C1C[C@@H](c2cccc(Cl)c2)O[C@@H](c2cccc(Cl)c2)O1 | -0.124 | -3.94 (inactive) | 0.875 (inactive) | 0.481 (inactive) | -1.07 (inactive) | 2.55 | -0.183 | 0.643 | 0.124 | 0.774 | -0.511 (inactive) | -0.0035 | 9.13 (active) | 2.17 (inactive) | -1.24 (inactive) | 1.47 (inactive) | 0.178 | -0.0563 (inactive) | -0.986 (inactive) | 0.0304
